# According to ChEMBL document CHEMBL3988442, “University of Dundee, Small-Polar-MMV Screening Library” (2021):
# Molecular target: T1, Aspartate--tRNA(Asp/Asn) ligase (Mycobacterium tuberculosis (strain ATCC 25618 / H37Rv)) (UniProt P9WFW3)
# T1 sequence (whole entry): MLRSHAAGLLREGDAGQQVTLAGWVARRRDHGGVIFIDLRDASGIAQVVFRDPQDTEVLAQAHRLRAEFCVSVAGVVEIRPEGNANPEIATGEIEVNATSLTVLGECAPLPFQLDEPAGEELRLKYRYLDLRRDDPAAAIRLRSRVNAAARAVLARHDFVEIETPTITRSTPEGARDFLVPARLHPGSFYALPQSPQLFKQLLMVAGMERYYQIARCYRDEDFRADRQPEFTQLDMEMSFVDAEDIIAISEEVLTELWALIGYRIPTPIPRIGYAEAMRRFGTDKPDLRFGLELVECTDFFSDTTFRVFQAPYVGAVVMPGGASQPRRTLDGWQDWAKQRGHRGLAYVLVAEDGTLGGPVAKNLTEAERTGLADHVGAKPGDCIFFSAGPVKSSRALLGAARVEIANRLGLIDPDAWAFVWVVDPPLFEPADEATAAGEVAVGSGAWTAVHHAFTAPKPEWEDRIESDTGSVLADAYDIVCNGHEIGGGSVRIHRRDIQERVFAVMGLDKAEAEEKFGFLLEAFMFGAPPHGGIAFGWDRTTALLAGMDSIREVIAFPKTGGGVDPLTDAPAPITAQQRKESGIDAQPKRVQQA
# Assay: Assay for Asp RNA synthetase-1 from Mycobacterium tuberculosis
# Type: functional
# Design: scale not given: in the data most compounds retested in dose-response had high values
# Conditions: 30 µM
row,Compound,Percent Effect [%]
1,CC(NC(=O)N1CCN(c2ccc(Cl)cc2)CC1)C(=O)N1CCSCC1 (stereo not given),-5.11
2,O=C1COC2(COCCN(Cc3ccsc3)C2)CN1c1ccc(F)cc1 (stereo not given),2.55
3,CN1CCCc2cc(CNC(=O)c3ccc(NC4CC4)nc3)ccc21,-3.1
4,CCC(C)NC(=O)N1CCCn2cnc(CO)c2C1 (stereo not given),-2.9
5,COCCC(=O)N1CC[C@@H](N(C)C)[C@@H]1Cc1ccccc1,-3.16
6,Fc1cccc(N2C[C@H]3CCN(c4cccnc4)C[C@H]3C2)c1,6.15
7,Cc1ncsc1C(=O)N(Cc1cccnc1)C1CC1,-0.522
8,Cc1nc(N2CCN(C(=O)c3ccsc3)CC2)c2cnn(C)c2n1,5.51
9,CCOCCn1nc(C)cc1C(=O)N1CCOCC(CO)C1 (stereo not given),-1.08
10,Cc1cncc(C2CCCN(C(=O)c3scnc3C)C2)n1 (stereo not given),-4.36
11,CCC(C)(C)NC(=O)Cn1nc(C)nc1-c1cccc(C)c1,1.4
12,COc1ccc(-c2nnc(SCC(=O)NCC(C)C)[nH]2)c(OC)c1,6.14
13,O=C(NC1(c2cccc(F)c2)CCOCC1)c1ccccn1,-1.19
14,Cc1ccc(-c2cc(CN3CCCC(Cn4cncn4)C3)on2)cc1 (stereo not given),2.71
15,CC(C)c1ncc2c(n1)CN(Cc1nc(-c3cccs3)no1)CC2,0.321
16,CN(C)C(=O)[C@@H]1C[C@@H]2CCN(Cc3ccc4c(c3)OCO4)C[C@@H]2O1,-0.869
17,Cc1csc(N2CCCN(Cc3noc(C)n3)CC2)n1,1.56
18,CC(=O)Nc1nc(CN2CCCC2Cn2cc(C)cn2)cs1 (stereo not given),-2.91
19,Cc1cc(=O)[nH]c(SCC(=O)N(C)CC2Cc3ccccc3CN2C)n1 (stereo not given),1.96
20,COc1ccccc1CNC(=O)N1CCCC(NS(C)(=O)=O)C1 (stereo not given),1.76

row,Compound,Percent Effect [%]
1,CN(C)CCN1CCCC12CCN(C(=O)c1cnccn1)CC2,1.96
2,Cc1ccc(CN2CCC3(CC2)CC(c2cccnc2)CO3)s1 (stereo not given),-2.49
3,CN(C)S(=O)(=O)N1C[C@@H](Oc2ccccn2)[C@H]2OCCC[C@H]21,2.06
4,CC(C)c1nc(C2CCCN(C(=O)CCCn3cncn3)C2)no1 (stereo not given),9.5
5,CN1CCC(Oc2ccc(NC(=O)c3ccccc3Br)cc2)CC1,-0.921
6,Cn1ccc(C(=O)N2CCCC(Cc3cccc4ncccc34)C2)n1 (stereo not given),-2.07
7,O=C(c1nc(=O)[nH][nH]1)N1CCCC(c2cc(C(F)(F)F)[nH]n2)C1 (stereo not given),-1.69
8,Nc1cc(CCCNC(=O)NC2CC2)nn1-c1ccccc1,-4.03
9,CN(C)C(=O)c1ccc2c(c1)N(C)C(CC(=O)NCc1ccno1)CO2 (stereo not given),-2.42
10,CN(C)S(=O)(=O)N1CC[C@]2(C[C@H](Oc3ncccc3F)CO2)C1,2.03
11,Cc1cc(C)nc(Nc2cc(C3CCCN(C)C3)nc(C)n2)n1 (stereo not given),0.64
12,Cc1cn[nH]c1C1CCCCN1C(=O)CCN1CCCCCC1 (stereo not given),8.57
13,CC(Cn1cccn1)NC(=O)Nc1nnc(C2CC2)s1 (stereo not given),-7.13
14,Cc1oc(C(=O)O)cc1S(=O)(=O)Nc1cc(Cl)ccc1F,-2.58
15,COCCO[C@@H]1CCN(C(=O)c2ccc(C)o2)[C@@H]1Cc1cnn(C)c1,2.6
16,N#Cc1ccccc1N1CCCN(C(=O)CCc2nccs2)CC1,-8.37
17,COc1ccc(NC(=O)CNc2cccc3c2CCCC3)c(OC)c1,1
18,CC(C)C(C(=O)N1CCC(Nc2cccnn2)CC1)n1cncn1 (stereo not given),0.434
19,CS(=O)(=O)NC[C@H]1OC[C@@H]2CCN(Cc3ccc(F)cc3)C[C@@H]21,0.903
20,O=C(O)c1nnn(Cc2cccc(C(F)(F)F)c2)c1-c1cccnc1,-1.36
